# Inconclusive results are not listed. More than one record can exist for a structure, and the calls need not agree. The source made the active and inactive calls. The calls were made as follows, unless noted: active = hit-call score of the fitted dose curve at least 0.9, where 1 is the maximum; inactive = score below 0.9.
# Assays:
# [1] = APR_HepG2_CellCycleArrest_24hr: Apredica 24-hour HepG2 Assay for Cell Cycle Arrest (AID 2282905); conditions: imaging, actives raise or lower the signal;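 also: cell cycle arrest scored as ratio of 2N to 4N nuclear DNA content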
# Outline: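 HepG2, 24 hr dosing, 10-pt 0.39–200 uM in duplicate, 0.5% DMSO. Fixed 3.7% formaldehyde, permeabilized 0.5% Triton X-100, Hoechst 33342 2 ug/mL. Imaged 20x; nuclear DNA content quantified; bidirectional fit vs DMSO.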
# [2] = APR_HepG2_CellLoss_24hr: Apredica 24-hour HepG2 Assay for Cell Loss (AID 2282908); conditions: high-content imaging;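 as to AC50: fit in both directions so a hit may be cell loss or gain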
# Outline: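 10-pt dose, 0.39–200 uM, n=2/plate; DMSO 0.5% v/v final as negative control. Fix 3.7% formaldehyde 30 min RT, permeabilize 0.5% Triton X-100, stain Hoechst 33342 2 ug/mL, image 20x. Nuclear count, bidirectional fit vs DMSO.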
# [3] = APR_HepG2_MitoticArrest_24hr: Apredica 24-hour HepG2 Assay for Mitotic Arrest (AID 2282910); conditions: high-content imaging, actives raise or lower the signal
# Outline: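 HepG2 human liver cells were exposed to compounds at 0.39–200 uM (10 concentrations, duplicate) in 0.5% v/v DMSO for 24 hr, then fixed and immunostained for phospho-histone H3 with Hoechst 33342. Mitotic arrest came from HCS fluorescent imaging, fitted bidirectionally against DMSO.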
# [4] = APR_HepG2_MitoMass_24hr: Apredica 24-hour HepG2 Assay for Mitochondrial Mass (AID 2282912); conditions: high-content imaging, actives raise or lower the signal
# Outline: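 Mitochondrial mass is read as MitoTracker Red fluorescence intensity from automated imaging, with bidirectional curve fitting relative to DMSO. HepG2 cells received compound (0.39–200 uM, 0.5% DMSO final) for 24 hr and were dye-loaded (250 nM, 30 min) before formaldehyde fixation.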
# [5] = APR_HepG2_p53Act_24hr: Apredica 24-hour HepG2 Assay for p53 Activation (AID 2282913); conditions: high-content imaging, actives raise or lower the signal;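 also: p53 protein immunofluorescence averaged per cell in HepG2 with Hoechst nuclei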
# Outline: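 Read-out: Cy5 immunofluorescence for p53 in fixed, permeabilized HepG2, imaged by HCS with Hoechst-defined nuclei. Dosing was 24 hr at 0.39–200 uM in 0.5% DMSO. Curves were fitted bidirectionally relative to DMSO.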
# [6] = APR_HepG2_CellCycleArrest_72hr: Apredica 72-hour HepG2 Assay for Cell Cycle Arrest (AID 2282914); conditions: high-content imaging, actives raise or lower the signal
# Outline: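 HepG2, 72 hr exposure, 10-point 0.39–200 uM, duplicate, 0.5% DMSO final. Fix 3.7% formaldehyde 30 min RT, Triton X-100 0.5%, Hoechst 33342 2 ug/mL. ArrayScan 20x, six fields/well; DNA content per nucleus; bidirectional fit vs DMSO.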
# [7] = APR_HepG2_CellLoss_72hr: Apredica 72-hour HepG2 Assay for Cell Loss (AID 2282915); conditions: high-content imaging
# Outline: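 HepG2 cells were exposed for 72 hr to compounds at 0.39–200 uM (ten concentrations, duplicate) in 0.5% v/v final DMSO. Nuclei were stained with Hoechst 33342 after 3.7% formaldehyde fixation, imaged at 20x, and counted; fits bidirectional versus DMSO.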
# [8] = APR_HepG2_MitoMembPot_72hr: Apredica 72-hour HepG2 Assay for Mitochondrial Membrane Potential (AID 2282917); conditions: imaging, actives raise or lower the signal
# Outline: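 HepG2 cells exposed 72 h to compounds at 0.39–200 uM (0.5% v/v DMSO, duplicates); MitoTracker Red CMXRos 250 nM loaded 30 min before 3.7% formaldehyde fixation, imaged by HCS fluorescence. Bidirectional fit versus DMSO.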
# [9] = APR_HepG2_MicrotubuleCSK_72hr: Apredica 72-hour HepG2 Assay for Microtubule CSK Stabilty (AID 2282919); conditions: HepG2 microtubule cytoskeleton, high-content imaging, actives raise or lower the signal
# Outline: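 HepG2 human liver cells were dosed for 72 h at ten concentrations from 0.39 to 200 uM in duplicate (0.5% v/v DMSO final). Fixed, permeabilized cells were immunostained for alpha-tubulin (Cy5) with a Hoechst counterstain and imaged at 20x.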
# [10] = ACEA_ER_80hr: ACEA Biosciences xCELLigence Real-Time Cell Analysis on Estrogen Receptor Agonism for Proliferation (AID 2282667; active = hit-call score of the fitted dose curve at least 0.9, where 1 is the maximum); conditions: T47D proliferation, impedance (xCELLigence), 80 h
# Outline: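 Impedance readout (RT-CES) of T47D proliferation at 80 h post-dose; gain of signal vs DMSO baseline. Compounds: 8 conc, 1:4 serial, top 100 uM final, ≤0.5% DMSO; biological duplicate.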
smiles,measurement,setting,value
CC(=O)[O][Hg][c]1ccccc1,outcome,[1],inactive
same,AC50,[2],5.21 µM (active)
same,AC50,[3],3.06 µM (active)
same,outcome,[4],inactive
same,outcome,[5],inactive
same,AC50,[6],28.7 µM (active)
same,AC50,[7],3.19 µM (active)
same,outcome,[8],inactive
same,AC50,[9],2.44 µM (active)
COc1cc(-c2ccc(N)c(OC)c2)ccc1N,AC50,[1],58.7 µM (active)
same,outcome,[1],inactive
same,AC50,[2],26.9 µM (active)
same,outcome,[2],inactive
same,AC50,[3],28.8 µM (active)
same,outcome,[3],inactive
same,outcome,[4],inactive
same,outcome,[5],inactive
same,AC50,[6],13.8 µM (active)
same,outcome,[6],inactive
same,AC50,[7],56.5 µM (active)
same,outcome,[7],inactive
same,AC50,[8],14.3 µM (active)
same,outcome,[8],inactive
same,AC50,[9],42.1 µM (active)
same,outcome,[9],inactive
CC(C)(c1ccccc1)c1ccc(O)c(C(C)(C)c2ccccc2)c1,outcome,[1],inactive
same,AC50,[2],28.1 µM (active)
same,outcome,[3],inactive
same,outcome,[4],inactive
same,AC50,[5],40.8 µM (active)
same,outcome,[6],inactive
same,AC50,[7],31.2 µM (active)
same,outcome,[8],inactive
same,outcome,[9],inactive
CCc1ccccc1C,AC50,[10],0.0879 µM (active)
C=CC(=O)OCCCCCC(C)C,outcome,[1],inactive
same,outcome,[2],inactive
same,outcome,[3],inactive
same,outcome,[4],inactive
same,outcome,[5],inactive
same,AC50,[6],108 µM (active)
same,AC50,[7],92.1 µM (active)
same,outcome,[8],inactive
same,outcome,[9],inactive
C[C@@H]1C[C@@H]([C@H](O)CC2CC(=O)NC(=O)C2)C(=O)[C@@H](C)C1,AC50,[1],1.19 µM (active)
same,AC50,[2],0.465 µM (active)
same,outcome,[3],inactive
same,outcome,[4],inactive
same,AC50,[5],21.7 µM (active)
same,AC50,[6],7.46 µM (active)
same,AC50,[7],0.415 µM (active)
same,outcome,[8],inactive
same,AC50,[9],1.11 µM (active)
CC(C)(OO)c1ccccc1,AC50,[1],78.4 µM (active)
same,AC50,[2],72.2 µM (active)
same,AC50,[3],71.4 µM (active)
same,outcome,[4],inactive
same,AC50,[5],65.8 µM (active)
same,AC50,[6],88.8 µM (active)
same,AC50,[7],59.9 µM (active)
same,outcome,[8],inactive
same,outcome,[9],inactive
O=C(O)C(F)(F)C(F)(F)C(F)(F)C(F)(F)C(F)(F)C(F)(F)F,outcome,[1],inactive
same,outcome,[2],inactive
same,outcome,[3],inactive
same,outcome,[4],inactive
same,outcome,[5],inactive
same,outcome,[6],inactive
same,AC50,[7],14.5 µM (active)
same,outcome,[8],inactive
same,outcome,[9],inactive
CC1CN1P(=O)(N1CC1C)N1CC1C (centres undefined),outcome,[10],inactive
ClCC(Cl)CCl,outcome,[1],inactive
same,outcome,[2],inactive
same,outcome,[3],inactive
same,outcome,[4],inactive
same,outcome,[5],inactive
same,outcome,[6],inactive
same,outcome,[7],inactive
same,outcome,[8],inactive
same,outcome,[9],inactive
O=C(O)C(F)(F)C(F)(F)C(F)(F)C(F)(F)C(F)(F)C(F)(F)C(F)(F)C(F)(F)C(F)(F)C(F)(F)F,AC50,[1],68.4 µM (active)
same,AC50,[2],83.1 µM (active)
same,AC50,[3],60.9 µM (active)
same,AC50,[4],76.3 µM (active)
same,AC50,[5],66.9 µM (active)
same,AC50,[6],68.8 µM (active)
same,AC50,[7],83.3 µM (active)
same,outcome,[8],inactive
same,outcome,[9],inactive
CCC(C)(C)c1ccc(O)c(C(C)(C)CC)c1,AC50,[1],28.1 µM (active)
same,AC50,[2],40.5 µM (active)
same,AC50,[3],32.3 µM (active)
same,outcome,[4],inactive
same,AC50,[5],32.1 µM (active)
same,AC50,[6],13.9 µM (active)
same,AC50,[7],37.4 µM (active)
same,outcome,[8],inactive
same,outcome,[9],inactive
CCN1CCC2(CC1)COc1cc3c(cc12)N(C(=O)c1ccc(-c2ccc(-c4nnc(C)o4)cc2C)cc1)CC3,outcome,[1],inactive
same,AC50,[2],17.5 µM (active)
same,AC50,[3],13.2 µM (active)
same,AC50,[4],7.43 µM (active)
same,AC50,[5],25.8 µM (active)
same,outcome,[6],inactive
same,AC50,[7],9.88 µM (active)
same,AC50,[8],75.1 µM (active)
same,outcome,[9],inactive
CCCCOCCOC(C)=O,outcome,[10],inactive
CC(C)(C)c1cc(O)ccc1O,outcome,[1],inactive
same,AC50,[2],125 µM (active)
same,outcome,[3],inactive
same,AC50,[4],151 µM (active)
same,outcome,[5],inactive
same,outcome,[6],inactive
same,AC50,[7],144 µM (active)
same,outcome,[8],inactive
same,outcome,[9],inactive
Cn1sc(Cl)cc1=O,outcome,[1],inactive
same,AC50,[2],109 µM (active)
same,AC50,[3],110 µM (active)
same,AC50,[4],117 µM (active)
same,AC50,[5],113 µM (active)
same,outcome,[6],inactive
same,AC50,[7],104 µM (active)
same,AC50,[8],120 µM (active)
same,AC50,[9],135 µM (active)
O=C(c1ccccc1)C(Cl)Cl,outcome,[10],inactive
C[C@]12CCC(=O)C[C@@H]1CC[C@@H]1[C@@H]2CC[C@]2(C)[C@@H](O)CC[C@@H]12,outcome,[1],inactive
same,outcome,[2],inactive
same,outcome,[3],inactive
same,outcome,[4],inactive
same,outcome,[5],inactive
same,outcome,[6],inactive
same,AC50,[7],64.5 µM (active)
same,outcome,[8],inactive
same,outcome,[9],inactive
ClC1(Cl)C2(Cl)C3(Cl)C4(Cl)C(Cl)(Cl)C5(Cl)C3(Cl)C1(Cl)C5(Cl)C24Cl (centres undefined),outcome,[1],inactive
same,outcome,[2],inactive
same,outcome,[3],inactive
same,outcome,[4],inactive
same,outcome,[5],inactive
same,outcome,[6],inactive
same,outcome,[7],inactive
same,outcome,[8],inactive
same,outcome,[9],inactive
NC(=O)O,AC50,[1],10.7 µM (active)
same,AC50,[2],6.38 µM (active)
same,AC50,[3],5.54 µM (active)
same,AC50,[4],59.3 µM (active)
same,AC50,[5],9.29 µM (active)
same,AC50,[6],12.2 µM (active)
same,AC50,[7],3.92 µM (active)
same,outcome,[8],inactive
same,AC50,[9],3.05 µM (active)
CC12CC1(C)C(=O)N(c1cc(Cl)cc(Cl)c1)C2=O (centres undefined),outcome,[1],inactive
same,outcome,[2],inactive
same,outcome,[3],inactive
same,outcome,[4],inactive
same,outcome,[5],inactive
same,outcome,[6],inactive
same,outcome,[7],inactive
same,outcome,[8],inactive
same,outcome,[9],inactive

# Reference: PubChem BioAssay (EPA / NIEHS)
